Data published in PMC3218832.

Assays:
Assay in all cases: protein binding microarray; high values mean tight binding
Settings in all cases: dsDNA, one strand shown
[1] = target: RELARELA (p65 homodimer) (Homo sapiens, UniProt Q04206 1-307)
[2] = target: p50p50 homodimer (Homo sapiens, UniProt P19838 7-356)
[3] = target: T1, p52p52 homodimer (Homo sapiens, UniProt Q00653 4-332)
T1 sequence: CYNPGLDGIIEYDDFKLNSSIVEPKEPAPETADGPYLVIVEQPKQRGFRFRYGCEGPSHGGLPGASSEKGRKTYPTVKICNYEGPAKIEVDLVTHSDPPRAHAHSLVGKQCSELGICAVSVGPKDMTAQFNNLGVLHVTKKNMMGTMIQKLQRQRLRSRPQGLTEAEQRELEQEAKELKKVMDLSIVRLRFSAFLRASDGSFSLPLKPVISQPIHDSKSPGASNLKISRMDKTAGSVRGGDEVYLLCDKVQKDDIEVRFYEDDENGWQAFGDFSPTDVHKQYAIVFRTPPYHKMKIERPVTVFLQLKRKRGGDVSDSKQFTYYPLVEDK

[4] = target: RELA (p65) subunit of heterodimer;p50 subunit (Homo sapiens;Homo sapiens, UniProt Q04206;P19838 1-307;7-356)
RELA (p65) subunit of heterodimer;p50 subunit, sequence (Q04206 1-307, chain 1 of 2): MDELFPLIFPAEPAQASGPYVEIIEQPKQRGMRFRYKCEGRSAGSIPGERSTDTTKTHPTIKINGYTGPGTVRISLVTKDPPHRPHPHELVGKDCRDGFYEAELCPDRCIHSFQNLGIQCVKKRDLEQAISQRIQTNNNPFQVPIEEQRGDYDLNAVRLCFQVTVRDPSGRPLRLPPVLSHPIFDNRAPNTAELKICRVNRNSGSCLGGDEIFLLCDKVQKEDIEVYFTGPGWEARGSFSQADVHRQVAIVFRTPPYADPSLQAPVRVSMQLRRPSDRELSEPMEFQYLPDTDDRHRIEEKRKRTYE
RELA (p65) subunit of heterodimer;p50 subunit, sequence (P19838 7-356, chain 2 of 2): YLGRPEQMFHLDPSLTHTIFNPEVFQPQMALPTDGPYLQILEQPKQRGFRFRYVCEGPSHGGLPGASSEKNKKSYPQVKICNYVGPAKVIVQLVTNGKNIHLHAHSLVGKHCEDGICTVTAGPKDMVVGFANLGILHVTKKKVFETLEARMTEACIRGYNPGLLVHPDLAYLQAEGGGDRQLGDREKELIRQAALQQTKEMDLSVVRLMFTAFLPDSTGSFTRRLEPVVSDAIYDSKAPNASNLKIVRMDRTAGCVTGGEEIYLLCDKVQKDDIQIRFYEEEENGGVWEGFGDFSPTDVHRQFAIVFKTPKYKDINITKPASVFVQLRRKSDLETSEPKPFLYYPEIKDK

[5] = target: RELA (p65) subunit of heterodimer;p52 subunit (Homo sapiens;Homo sapiens, UniProt Q04206;Q00653 1-307;4-332)
[6] = target: RELB subunit;p50 subunit (Homo sapiens;Homo sapiens, UniProt Q01201;P19838 120-401;7-356)
[7] = target: T2, RELB subunit;p52 subunit (Homo sapiens;Homo sapiens, UniProt Q01201;Q00653 120-401;4-332)
T2 sequence 1: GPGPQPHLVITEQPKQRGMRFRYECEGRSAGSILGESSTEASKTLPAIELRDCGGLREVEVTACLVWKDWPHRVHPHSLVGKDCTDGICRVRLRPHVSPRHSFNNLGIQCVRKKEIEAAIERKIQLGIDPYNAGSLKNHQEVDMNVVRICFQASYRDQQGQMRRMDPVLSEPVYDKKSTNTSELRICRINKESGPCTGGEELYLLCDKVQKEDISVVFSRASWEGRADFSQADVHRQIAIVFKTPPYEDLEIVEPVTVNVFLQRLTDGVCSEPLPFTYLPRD
T2 sequence 2: T1 sequence

[8] = target: C-Rel subunit;p50 subunit (Homo sapiens;Homo sapiens, UniProt Q04864;P19838 1-285;7-356)
[9] = target: T3, C-Rel subunit;p52 subunit (Homo sapiens;Homo sapiens, UniProt Q04864;Q00653 1-285;4-332)
T3 sequence 1: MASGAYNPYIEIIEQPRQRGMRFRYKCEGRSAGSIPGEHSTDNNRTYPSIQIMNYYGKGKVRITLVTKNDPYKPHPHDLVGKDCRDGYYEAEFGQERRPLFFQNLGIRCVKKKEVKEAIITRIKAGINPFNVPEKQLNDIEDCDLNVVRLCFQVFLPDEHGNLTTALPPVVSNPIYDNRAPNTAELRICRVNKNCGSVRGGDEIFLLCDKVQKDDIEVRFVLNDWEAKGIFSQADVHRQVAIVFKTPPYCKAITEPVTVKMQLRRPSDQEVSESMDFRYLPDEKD
T3 sequence 2: T1 sequence

RELARELA (p65 homodimer), sequence (Q04206 1-307): as the sequence (Q04206 1-307, chain 1 of 2) above
p50p50 homodimer, sequence (P19838 7-356): as the sequence (P19838 7-356, chain 2 of 2) above

Sequence: AAGGGACCCCC
- binding signal [1]: -0.529 z-score
- binding signal [2]: 0.964 z-score
- binding signal [3]: 0.927 z-score
- binding signal [4]: 0.806 z-score
- binding signal [5]: 0.93 z-score
- binding signal [6]: 0.75 z-score
- binding signal [7]: 0.929 z-score
- binding signal [8]: 0.681 z-score
- binding signal [9]: 0.75 z-score

Sequence: CAGTGGCTCCC
- binding signal [1]: -0.478 z-score
- binding signal [2]: -1.44 z-score
- binding signal [3]: -0.661 z-score
- binding signal [4]: -0.743 z-score
- binding signal [5]: -0.817 z-score
- binding signal [6]: -0.932 z-score
- binding signal [7]: -0.764 z-score
- binding signal [8]: -1.22 z-score
- binding signal [9]: -0.857 z-score

Sequence: CAGAACTTCCC
- binding signal [1]: 1.94 z-score
- binding signal [2]: 0.457 z-score
- binding signal [3]: 0.196 z-score
- binding signal [4]: 0.921 z-score
- binding signal [5]: 0.329 z-score
- binding signal [6]: 0.182 z-score
- binding signal [7]: 0.0935 z-score
- binding signal [8]: 0.664 z-score
- binding signal [9]: 0.413 z-score

Sequence: AGATGAACCCC
- binding signal [1]: -0.232 z-score
- binding signal [2]: -0.284 z-score
- binding signal [3]: -0.287 z-score
- binding signal [4]: -0.402 z-score
- binding signal [5]: -0.342 z-score
- binding signal [6]: -0.255 z-score
- binding signal [7]: -0.0728 z-score
- binding signal [8]: -0.464 z-score
- binding signal [9]: -0.256 z-score

Sequence: CAAAATATCCC
- binding signal [1]: 0.764 z-score
- binding signal [2]: 0.4 z-score
- binding signal [3]: 0.253 z-score
- binding signal [4]: 0.376 z-score
- binding signal [5]: 0.346 z-score
- binding signal [6]: 0.128 z-score
- binding signal [7]: 0.342 z-score
- binding signal [8]: 0.0335 z-score
- binding signal [9]: 0.411 z-score

Sequence: GGGATAGTCCC
- binding signal [1]: 2.07 z-score
- binding signal [2]: 0.707 z-score
- binding signal [3]: 2.94 z-score
- binding signal [4]: 1.82 z-score
- binding signal [5]: 2.15 z-score
- binding signal [6]: 1.87 z-score
- binding signal [7]: 1.6 z-score
- binding signal [8]: 1.32 z-score
- binding signal [9]: 1.96 z-score

Sequence: GAATTCGCCCT
- binding signal [1]: 0.00849 z-score
- binding signal [2]: -0.928 z-score
- binding signal [3]: -0.505 z-score
- binding signal [4]: -0.461 z-score
- binding signal [5]: -0.517 z-score
- binding signal [6]: -0.698 z-score
- binding signal [7]: -0.722 z-score
- binding signal [8]: -0.531 z-score
- binding signal [9]: -0.36 z-score

Sequence: AGAGGAATCCC
- binding signal [1]: 0.476 z-score
- binding signal [2]: 0.189 z-score
- binding signal [3]: 0.335 z-score
- binding signal [4]: 0.188 z-score
- binding signal [5]: 0.227 z-score
- binding signal [6]: 0.0745 z-score
- binding signal [7]: 0.269 z-score
- binding signal [8]: 0.405 z-score
- binding signal [9]: 0.416 z-score

Sequence: AAGGTTATCCC
- binding signal [1]: -0.0178 z-score
- binding signal [2]: -0.0329 z-score
- binding signal [3]: 0.0211 z-score
- binding signal [4]: -0.139 z-score
- binding signal [5]: -0.074 z-score
- binding signal [6]: -0.236 z-score
- binding signal [7]: -0.173 z-score
- binding signal [8]: -0.0847 z-score
- binding signal [9]: -0.165 z-score

Sequence: GAAAGACCCCC
- binding signal [1]: -0.269 z-score
- binding signal [2]: 0.985 z-score
- binding signal [3]: 0.754 z-score
- binding signal [4]: 1.12 z-score
- binding signal [5]: 1.17 z-score
- binding signal [6]: 0.92 z-score
- binding signal [7]: 1.03 z-score
- binding signal [8]: 0.485 z-score
- binding signal [9]: 0.846 z-score

Sequence: CAGGATATCCC
- binding signal [1]: 0.644 z-score
- binding signal [2]: -0.266 z-score
- binding signal [3]: -0.111 z-score
- binding signal [4]: -0.14 z-score
- binding signal [5]: -0.0926 z-score
- binding signal [6]: -0.231 z-score
- binding signal [7]: -0.211 z-score
- binding signal [8]: -0.116 z-score
- binding signal [9]: -0.032 z-score

Sequence: CGGGGGTCCCT
- binding signal [1]: 0.00646 z-score
- binding signal [2]: 1.14 z-score
- binding signal [3]: 0.985 z-score
- binding signal [4]: 0.963 z-score
- binding signal [5]: 1.07 z-score
- binding signal [6]: 1.06 z-score
- binding signal [7]: 1.23 z-score
- binding signal [8]: 0.761 z-score
- binding signal [9]: 0.926 z-score

Sequence: GAAATCGCCCC
- binding signal [1]: 0.357 z-score
- binding signal [2]: 0.544 z-score
- binding signal [3]: 0.298 z-score
- binding signal [4]: 0.401 z-score
- binding signal [5]: 0.557 z-score
- binding signal [6]: 0.494 z-score
- binding signal [7]: 0.759 z-score
- binding signal [8]: 0.842 z-score
- binding signal [9]: 0.389 z-score

Sequence: GAGTGGATCCT
- binding signal [1]: -0.466 z-score
- binding signal [2]: -1.11 z-score
- binding signal [3]: -0.663 z-score
- binding signal [4]: -0.846 z-score
- binding signal [5]: -1 z-score
- binding signal [6]: -1.04 z-score
- binding signal [7]: -0.919 z-score
- binding signal [8]: -1.49 z-score
- binding signal [9]: -0.92 z-score

Sequence: CAATTCCTCCT
- binding signal [1]: 0.0653 z-score
- binding signal [2]: -1.06 z-score
- binding signal [3]: -0.655 z-score
- binding signal [4]: -0.688 z-score
- binding signal [5]: -0.609 z-score
- binding signal [6]: -0.871 z-score
- binding signal [7]: -0.932 z-score
- binding signal [8]: -0.776 z-score
- binding signal [9]: -0.597 z-score

Sequence: CAATACTTCCT
- binding signal [1]: -0.118 z-score
- binding signal [2]: -1.09 z-score
- binding signal [3]: -0.562 z-score
- binding signal [4]: -0.687 z-score
- binding signal [5]: -0.787 z-score
- binding signal [6]: -1.04 z-score
- binding signal [7]: -0.781 z-score
- binding signal [8]: -0.77 z-score
- binding signal [9]: -0.829 z-score

Sequence: AGAAAGTCCCC
- binding signal [1]: 1.93 z-score
- binding signal [2]: 1.38 z-score
- binding signal [3]: 2.13 z-score
- binding signal [4]: 1.84 z-score
- binding signal [5]: 1.96 z-score
- binding signal [6]: 2.19 z-score
- binding signal [7]: 1.93 z-score
- binding signal [8]: 1.62 z-score
- binding signal [9]: 1.91 z-score

Sequence: CAGGTGTTCCC
- binding signal [1]: 0.518 z-score
- binding signal [2]: 0.0166 z-score
- binding signal [3]: 0.0698 z-score
- binding signal [4]: -0.00537 z-score
- binding signal [5]: 0.153 z-score
- binding signal [6]: -0.0984 z-score
- binding signal [7]: -0.0353 z-score
- binding signal [8]: 0.188 z-score
- binding signal [9]: 0.359 z-score

Sequence: CAGAATTCCCC
- binding signal [1]: 3.2 z-score
- binding signal [2]: 1.49 z-score
- binding signal [3]: 2.61 z-score
- binding signal [4]: 2.25 z-score
- binding signal [5]: 2.29 z-score
- binding signal [6]: 2.26 z-score
- binding signal [7]: 2.21 z-score
- binding signal [8]: 1.73 z-score
- binding signal [9]: 2.61 z-score

Sequence: AGGTTGGCCCC
- binding signal [1]: -0.789 z-score
- binding signal [2]: -0.369 z-score
- binding signal [3]: -0.374 z-score
- binding signal [4]: -0.277 z-score
- binding signal [5]: -0.287 z-score
- binding signal [6]: -0.0488 z-score
- binding signal [7]: -0.238 z-score
- binding signal [8]: -0.00473 z-score
- binding signal [9]: 0.0517 z-score

Sequence: GAGTTGTTCCC
- binding signal [1]: 0.34 z-score
- binding signal [2]: -0.415 z-score
- binding signal [3]: -0.231 z-score
- binding signal [4]: -0.188 z-score
- binding signal [5]: -0.206 z-score
- binding signal [6]: -0.327 z-score
- binding signal [7]: -0.463 z-score
- binding signal [8]: -0.00411 z-score
- binding signal [9]: -0.104 z-score

Sequence: GAGGAGCCCCC
- binding signal [1]: -0.939 z-score
- binding signal [2]: 1.04 z-score
- binding signal [3]: 0.368 z-score
- binding signal [4]: 0.44 z-score
- binding signal [5]: 0.25 z-score
- binding signal [6]: 0.656 z-score
- binding signal [7]: 0.61 z-score
- binding signal [8]: 0.625 z-score
- binding signal [9]: 0.222 z-score

Sequence: GGATGAACCCT
- binding signal [1]: -0.273 z-score
- binding signal [2]: -1.25 z-score
- binding signal [3]: -0.595 z-score
- binding signal [4]: -0.588 z-score
- binding signal [5]: -0.76 z-score
- binding signal [6]: -0.936 z-score
- binding signal [7]: -0.814 z-score
- binding signal [8]: -1.23 z-score
- binding signal [9]: -0.571 z-score
